The supplement of paper PMC10849652
Of roughly 8,800 targets only a part is listed; those with a hit were picked by preference. About 0.5% of all pairs of compound and target were hits.

How the values were obtained:
Assay in all cases: log2 fold change, soluble protein after heating vs DMSO (PISA); higher = thermal stabilisation; K562 lysate, 10 uM; active = over 0.2 and 3.5 SD of the protein, either way, in both replicates (recomputed)
lapatinib = compound: CS(=O)(=O)CCNCc1ccc(-c2ccc3ncnc(Nc4ccc(OCc5cccc(F)c5)c(Cl)c4)c3c2)o1 [lapatinib]
How it was run: (§1)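 K562 pellets were dounce-homogenised in PBS pH 7.4 with 1 mM MgCl2, and the crude extract at 1 mg/mL protein was treated with 10 μM compound for 30 min. Aliquots were heated for 3 min across 48°C-58°C, pooled, and brought to 0.5% NP-40 at 4°C; soluble protein was the supernatant after 21,000xg for 90 min. Soluble protein was quantified by TMTpro 16plex LC-MS/MS with channel sums equalised, and reported as log2 fold change in thermal stability against DMSO controls, with values from duplicates.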

pictilisib = compound: CS(=O)(=O)N1CCN(Cc2cc3nc(-c4cccc5[nH]ncc45)nc(N4CCOCC4)c3s2)CC1 [pictilisib]
How it was run: as §1

crizotinib = compound: C[C@@H](Oc1cc(-c2cnn(C3CCNCC3)c2)cnc1N)c1c(Cl)ccc(F)c1Cl [crizotinib]
How it was run: as §1

[1] = compound: C[C@H](C1=CC=C(C=C1)C(=O)NC2=C3C=CNC3=NC=C2)N
How it was run: as §1

duvelisib = compound: C[C@H](Nc1ncnc2nc[nH]c12)c1cc2cccc(Cl)c2c(=O)n1-c1ccccc1 [duvelisib]
How it was run: as §1

gandotinib = compound: Cc1cc(Nc2cc(CN3CCOCC3)c3nc(C)c(Cc4ccc(Cl)cc4F)n3n2)n[nH]1 [gandotinib]
How it was run: as §1

tozasertib = compound: Cc1cc(Nc2cc(N3CCN(C)CC3)nc(Sc3ccc(NC(=O)C4CC4)cc3)n2)n[nH]1 [tozasertib]
How it was run: as §1

doramapimod = compound: Cc1ccc(-n2nc(C(C)(C)C)cc2NC(=O)Nc2ccc(OCCN3CCOCC3)c3ccccc23)cc1 [doramapimod]
How it was run: as §1

bafetinib = compound: Cc1ccc(NC(=O)c2ccc(CN3CC[C@H](N(C)C)C3)c(C(F)(F)F)c2)cc1Nc1nccc(-c2cncnc2)n1 [bafetinib]
How it was run: as §1

[2] = compound: Cc1cccc(CC(=O)N2CCc3c2ccc(-c2cn(C)c4ncnc(N)c24)c3F)n1
How it was run: as §1

nilotinib = compound: Cc1cn(-c2cc(NC(=O)c3ccc(C)c(Nc4nccc(-c5cccnc5)n4)c3)cc(C(F)(F)F)c2)cn1 [nilotinib]
How it was run: as §1

[3] = compound: Cc1nc(Nc2n[nH]c3c2CN(C(=O)N[C@H](CN(C)C)c2ccccc2)C3(C)C)c2sccc2n1
How it was run: as §1

dasatinib = compound: Cc1nc(Nc2ncc(C(=O)Nc3c(C)cccc3Cl)s2)cc(N2CCN(CCO)CC2)n1 [dasatinib]
How it was run: as §1

[4] = compound: Cc1ncc(-c2ccnc(Nc3ccc(S(C)(=O)=O)cc3)n2)n1C(C)C
How it was run: as §1

[5] = compound: Cn1cc(-c2ccc3c(c2)CCN3C(=O)Cc2cccc(C(F)(F)F)c2)c2c(N)ncnc21
How it was run: as §1

quisinostat = compound: Cn1cc(CNCC2CCN(c3ncc(C(=O)NO)cn3)CC2)c2ccccc21 [quisinostat]
How it was run: as §1

tipifarnib = compound: Cn1cncc1[C@@](N)(c1ccc(Cl)cc1)c1ccc2c(c1)c(-c1cccc(Cl)c1)cc(=O)n2C [tipifarnib]
How it was run: as §1

[6] = compound: NC(=O)Nc1cc(-c2cccc(F)c2)sc1C(=O)N[C@H]1CCCNC1
How it was run: as §1

[7] = compound: NC(=O)c1cnc(N[C@@H]2CCCC[C@@H]2N)nc1Nc1cccc(-n2nccn2)c1
How it was run: as §1

[8] = compound: NC1(c2ccc(-c3nc4ccn5c(=O)[nH]nc5c4cc3-c3ccccc3)cc2)CCC1
How it was run: as §1

Measured: log2 fold change

CHURC1 isoform 2 (UniProt Q8WUH1)
UniProt Q8WUH1, sequence (Q8WUH1 whole entry, looked up): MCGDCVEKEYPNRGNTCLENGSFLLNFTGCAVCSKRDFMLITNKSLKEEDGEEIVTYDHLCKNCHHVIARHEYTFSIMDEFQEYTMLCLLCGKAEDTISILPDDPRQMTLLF
inactive: lapatinib 0.012 | pictilisib 0.043 | crizotinib -0.047 | [1] 0.026 | duvelisib 0.049 | gandotinib -0.014 | tozasertib -0.032 | doramapimod -0.01 | bafetinib -0.019 | [2] -0.001 | nilotinib 0.055 | [3] -0.029 | dasatinib 0.016 | [4] -0.09 | [5] -0.001 | quisinostat -0.074 | tipifarnib 0.027 | [6] 0.018 | [7] -0.041 | [8] -0.083

CXXC1 isoform 2 (UniProt Q9P0U4)
UniProt Q9P0U4, sequence (Q9P0U4 whole entry, looked up): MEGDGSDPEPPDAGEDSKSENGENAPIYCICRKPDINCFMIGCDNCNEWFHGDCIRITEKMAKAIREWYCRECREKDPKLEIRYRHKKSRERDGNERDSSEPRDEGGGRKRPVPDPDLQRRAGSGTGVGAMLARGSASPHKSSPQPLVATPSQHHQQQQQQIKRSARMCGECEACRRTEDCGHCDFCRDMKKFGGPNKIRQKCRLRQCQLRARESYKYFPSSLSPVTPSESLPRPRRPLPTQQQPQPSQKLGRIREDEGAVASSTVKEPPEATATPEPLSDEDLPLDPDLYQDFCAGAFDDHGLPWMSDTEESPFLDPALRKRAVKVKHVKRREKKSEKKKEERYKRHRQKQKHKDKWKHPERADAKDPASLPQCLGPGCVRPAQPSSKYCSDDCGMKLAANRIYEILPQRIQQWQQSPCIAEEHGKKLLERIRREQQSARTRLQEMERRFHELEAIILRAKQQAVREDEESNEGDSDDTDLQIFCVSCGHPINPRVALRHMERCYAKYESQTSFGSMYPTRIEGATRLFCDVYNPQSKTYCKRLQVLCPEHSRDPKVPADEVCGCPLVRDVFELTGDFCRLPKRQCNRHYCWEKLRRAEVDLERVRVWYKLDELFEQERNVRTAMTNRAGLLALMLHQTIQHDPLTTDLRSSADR
inactive: lapatinib -0.024 | pictilisib 0.107 | crizotinib -0.089 | [1] 0.058 | duvelisib 0.154 | gandotinib -0.046 | tozasertib -0.028 | doramapimod 0.018 | bafetinib -0.047 | [2] 0.005 | nilotinib 0.032 | [3] 0.029 | dasatinib -0.504 | [4] 0.026 | [5] -0.191 | quisinostat -0.159 | tipifarnib -0.039 | [6] -0.013 | [7] -0.021 | [8] 0.082

COG5 isoform 2 (UniProt Q9UP83)
inactive: lapatinib -0.059 | pictilisib -0.03 | crizotinib -0.025 | [1] 0.027 | duvelisib 0.007 | gandotinib -0.071 | tozasertib 0.013 | doramapimod -0.024 | bafetinib -0.034 | [2] 0.062 | nilotinib -0.023 | [3] 0.057 | dasatinib -0.153 | [4] -0.003 | [5] 0.037 | quisinostat -0.031 | tipifarnib -0.019 | [6] 0.043 | [7] -0.081 | [8] -0.12

DOCK8 (UniProt Q8NF50)
UniProt Q8NF50, sequence (Q8NF50 whole entry, looked up): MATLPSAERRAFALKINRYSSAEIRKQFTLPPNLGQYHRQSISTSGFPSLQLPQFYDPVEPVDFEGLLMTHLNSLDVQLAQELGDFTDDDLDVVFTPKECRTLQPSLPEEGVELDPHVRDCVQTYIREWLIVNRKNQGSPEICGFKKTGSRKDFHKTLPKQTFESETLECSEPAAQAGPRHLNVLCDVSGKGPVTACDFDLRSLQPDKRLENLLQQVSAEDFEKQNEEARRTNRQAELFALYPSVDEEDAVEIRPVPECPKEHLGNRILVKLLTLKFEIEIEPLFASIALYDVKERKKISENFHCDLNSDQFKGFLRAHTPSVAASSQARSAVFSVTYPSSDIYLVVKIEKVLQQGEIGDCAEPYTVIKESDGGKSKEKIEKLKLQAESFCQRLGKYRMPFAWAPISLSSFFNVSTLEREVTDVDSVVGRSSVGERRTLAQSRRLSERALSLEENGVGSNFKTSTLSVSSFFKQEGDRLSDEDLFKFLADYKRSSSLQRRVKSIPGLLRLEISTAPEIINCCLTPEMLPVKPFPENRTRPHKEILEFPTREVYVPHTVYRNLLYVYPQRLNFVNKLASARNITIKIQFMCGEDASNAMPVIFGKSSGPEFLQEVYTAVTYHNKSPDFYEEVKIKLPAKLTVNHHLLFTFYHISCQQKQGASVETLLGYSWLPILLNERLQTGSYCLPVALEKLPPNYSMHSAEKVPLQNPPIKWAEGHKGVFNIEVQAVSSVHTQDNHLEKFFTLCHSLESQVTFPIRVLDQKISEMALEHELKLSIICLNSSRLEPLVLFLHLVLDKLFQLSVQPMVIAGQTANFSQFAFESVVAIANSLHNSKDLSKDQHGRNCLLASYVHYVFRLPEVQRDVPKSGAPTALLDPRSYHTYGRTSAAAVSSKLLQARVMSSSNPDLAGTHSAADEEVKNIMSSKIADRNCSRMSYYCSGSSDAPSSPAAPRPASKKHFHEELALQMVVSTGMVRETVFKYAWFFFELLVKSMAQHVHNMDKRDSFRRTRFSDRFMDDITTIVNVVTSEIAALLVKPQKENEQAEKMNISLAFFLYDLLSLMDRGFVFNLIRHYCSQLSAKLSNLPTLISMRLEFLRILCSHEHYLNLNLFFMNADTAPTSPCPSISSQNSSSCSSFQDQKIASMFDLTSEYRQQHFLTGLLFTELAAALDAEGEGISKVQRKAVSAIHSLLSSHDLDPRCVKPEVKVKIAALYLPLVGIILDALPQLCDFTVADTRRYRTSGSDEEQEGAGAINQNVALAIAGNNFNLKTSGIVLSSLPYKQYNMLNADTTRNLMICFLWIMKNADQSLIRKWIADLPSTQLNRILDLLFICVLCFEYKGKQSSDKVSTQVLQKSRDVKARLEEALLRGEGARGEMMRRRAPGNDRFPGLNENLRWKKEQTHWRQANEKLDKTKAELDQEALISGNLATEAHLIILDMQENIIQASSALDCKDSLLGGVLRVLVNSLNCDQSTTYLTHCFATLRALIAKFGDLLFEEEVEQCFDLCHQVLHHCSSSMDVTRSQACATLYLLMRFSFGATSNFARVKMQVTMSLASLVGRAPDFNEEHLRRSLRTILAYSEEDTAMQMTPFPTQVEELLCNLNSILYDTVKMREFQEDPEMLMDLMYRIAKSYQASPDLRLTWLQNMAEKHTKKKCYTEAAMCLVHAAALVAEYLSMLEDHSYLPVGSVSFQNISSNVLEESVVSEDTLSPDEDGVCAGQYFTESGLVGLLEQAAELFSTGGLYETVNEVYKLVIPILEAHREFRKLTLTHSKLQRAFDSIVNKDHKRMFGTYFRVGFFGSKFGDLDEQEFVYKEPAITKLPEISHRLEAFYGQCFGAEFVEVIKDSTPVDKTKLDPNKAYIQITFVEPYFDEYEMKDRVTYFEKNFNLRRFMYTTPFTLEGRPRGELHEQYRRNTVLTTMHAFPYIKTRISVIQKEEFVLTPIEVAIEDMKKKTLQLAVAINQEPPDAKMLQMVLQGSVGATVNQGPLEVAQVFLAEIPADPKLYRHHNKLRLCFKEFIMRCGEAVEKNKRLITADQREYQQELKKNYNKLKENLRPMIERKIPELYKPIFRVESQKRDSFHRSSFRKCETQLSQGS
inactive: lapatinib -0.032 | pictilisib -0.011 | crizotinib -0.03 | [1] -0.002 | duvelisib 0.003 | gandotinib -0.097 | tozasertib 0.042 | doramapimod 0.029 | bafetinib -0.062 | [2] 0.02 | nilotinib -0.007 | [3] -0.023 | dasatinib -0.045 | [4] 0.04 | [5] 0.058 | quisinostat -0.053 | tipifarnib -0.033 | [6] 0.032 | [7] 0.016 | [8] 0

CINP isoform 3 (UniProt Q9BW66)
UniProt Q9BW66, sequence (Q9BW66 whole entry, looked up): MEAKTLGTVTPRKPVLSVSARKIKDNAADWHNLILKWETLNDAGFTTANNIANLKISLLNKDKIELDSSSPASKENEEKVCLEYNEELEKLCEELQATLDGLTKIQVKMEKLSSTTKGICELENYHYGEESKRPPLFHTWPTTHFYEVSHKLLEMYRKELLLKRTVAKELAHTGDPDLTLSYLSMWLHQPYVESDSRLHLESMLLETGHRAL
inactive: lapatinib -0.059 | pictilisib 0.011 | crizotinib -0.028 | duvelisib 0.062 | gandotinib 0.018 | tozasertib 0.056 | doramapimod 0.036 | bafetinib -0.059 | [2] 0.208 | nilotinib -0.13 | [3] 0.065 | dasatinib -0.073 | [4] 0.19 | [5] 0.024 | quisinostat 0.015 | tipifarnib -0.009 | [6] 0.034 | [7] 0.03
active: [1] -0.325

CMPK2 (UniProt Q5EBM0)
inactive: lapatinib 0.065 | pictilisib 0 | crizotinib 0.007 | [1] -0.074 | duvelisib 0.043 | gandotinib 0.008 | tozasertib 0.018 | doramapimod -0.01 | bafetinib -0.061 | [2] 0.056 | nilotinib -0.075 | [3] -0.01 | dasatinib -0.067 | [4] 0.005 | [5] -0.011 | quisinostat -0.02 | tipifarnib 0.042 | [6] 0.032 | [7] -0.006 | [8] 0.013

DNAJC1 (UniProt Q96KC8)
active: gandotinib -0.262
inactive: lapatinib -0.057 | pictilisib 0.013 | crizotinib -0.086 | [1] 0.033 | duvelisib -0.046 | tozasertib 0.019 | doramapimod -0.117 | bafetinib 0.001 | [2] -0.064 | nilotinib -0.03 | [3] 0 | dasatinib -0.09 | [4] -0.012 | [5] 0.016 | quisinostat 0.04 | tipifarnib 0.004 | [6] 0.026 | [7] -0.028 | [8] 0.028

DCP2 (UniProt Q8IU60)
inactive: lapatinib -0.027 | pictilisib 0.011 | crizotinib 0.038 | [1] 0.021 | duvelisib -0.011 | gandotinib -0.148 | tozasertib 0.018 | doramapimod 0.01 | bafetinib -0.062 | [2] -0.041 | nilotinib -0.065 | [3] -0.051 | dasatinib 0.009 | [4] 0.032 | [5] -0.018 | quisinostat -0.094 | tipifarnib -0.012 | [6] 0.014 | [7] 0.03 | [8] 0.024

CYP51A1 (UniProt Q16850)
UniProt Q16850, sequence (Q16850 whole entry, looked up): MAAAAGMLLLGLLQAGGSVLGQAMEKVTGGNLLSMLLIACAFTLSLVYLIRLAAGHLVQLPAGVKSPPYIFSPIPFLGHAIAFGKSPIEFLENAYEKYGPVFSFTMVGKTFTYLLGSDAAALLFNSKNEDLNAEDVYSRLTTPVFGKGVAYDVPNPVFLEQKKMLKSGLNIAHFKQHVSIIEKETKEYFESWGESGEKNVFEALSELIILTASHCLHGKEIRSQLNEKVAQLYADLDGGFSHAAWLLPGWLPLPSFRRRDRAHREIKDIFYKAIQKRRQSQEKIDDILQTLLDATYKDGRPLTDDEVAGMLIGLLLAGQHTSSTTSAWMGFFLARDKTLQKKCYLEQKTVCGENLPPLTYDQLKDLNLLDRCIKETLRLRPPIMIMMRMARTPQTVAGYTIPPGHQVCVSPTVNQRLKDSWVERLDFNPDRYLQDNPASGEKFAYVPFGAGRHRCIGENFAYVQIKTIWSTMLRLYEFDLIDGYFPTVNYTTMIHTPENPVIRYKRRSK
active: gandotinib 0.447 | bafetinib 0.385 | tipifarnib 0.664
inactive: lapatinib 0.105 | pictilisib 0.024 | crizotinib 0.023 | [1] -0.036 | duvelisib -0.065 | tozasertib 0 | doramapimod 0.089 | [2] 0.045 | nilotinib 0.124 | [3] -0.026 | dasatinib 0.048 | [4] 0.034 | [5] 0.083 | quisinostat -0.021 | [6] -0.016 | [7] -0.009 | [8] -0.081

CIB1 (UniProt Q99828)
inactive: lapatinib -0.073 | pictilisib 0.047 | crizotinib -0.046 | [1] 0.023 | duvelisib -0.006 | gandotinib -0.008 | tozasertib 0.06 | doramapimod 0.051 | bafetinib 0.115 | [2] 0.059 | nilotinib -0.014 | [3] -0.016 | dasatinib 0.022 | [4] 0.045 | [5] 0.008 | quisinostat 0.004 | tipifarnib 0.002 | [6] -0.011 | [7] 0.041 | [8] 0

DOK1 (UniProt Q99704)
UniProt Q99704, sequence (Q99704 whole entry, looked up): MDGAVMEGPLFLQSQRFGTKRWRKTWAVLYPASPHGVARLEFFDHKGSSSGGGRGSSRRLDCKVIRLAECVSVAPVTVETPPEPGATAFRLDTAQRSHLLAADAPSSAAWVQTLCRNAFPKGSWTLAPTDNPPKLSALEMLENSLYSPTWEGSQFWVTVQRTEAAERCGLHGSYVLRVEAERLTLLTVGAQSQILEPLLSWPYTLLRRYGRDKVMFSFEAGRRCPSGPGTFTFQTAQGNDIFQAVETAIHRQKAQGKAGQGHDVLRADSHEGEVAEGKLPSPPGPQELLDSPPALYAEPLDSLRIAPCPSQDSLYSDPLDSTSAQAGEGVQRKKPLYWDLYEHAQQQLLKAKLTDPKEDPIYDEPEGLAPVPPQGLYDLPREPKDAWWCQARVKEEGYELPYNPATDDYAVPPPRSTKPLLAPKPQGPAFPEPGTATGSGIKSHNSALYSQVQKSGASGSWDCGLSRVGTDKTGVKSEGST
inactive: lapatinib 0.01 | pictilisib -0.026 | crizotinib 0.007 | [1] -0.056 | duvelisib -0.002 | gandotinib 0.042 | tozasertib 0.008 | doramapimod 0.044 | bafetinib -0.006 | [2] -0.001 | nilotinib -0.019 | [3] 0.05 | dasatinib 0.014 | [4] -0.103 | [5] 0.023 | quisinostat -0.032 | tipifarnib 0.048 | [6] 0.07 | [7] -0.055 | [8] 0.018

CNST (UniProt Q6PJW8)
inactive: lapatinib 0.005 | pictilisib 0 | crizotinib 0.031 | [1] -0.022 | duvelisib -0.007 | gandotinib 0.033 | tozasertib 0.019 | doramapimod 0.005 | bafetinib 0.033 | [2] 0.025 | nilotinib 0.125 | [3] 0.029 | dasatinib 0.023 | [4] -0.123 | [5] 0 | quisinostat -0.005 | tipifarnib 0.054 | [6] -0.002 | [7] 0 | [8] 0.041

COQ8A (UniProt Q8NI60)
inactive: lapatinib 0.004 | pictilisib 0.025 | crizotinib 0.106 | [1] -0.078 | duvelisib -0.095 | gandotinib 0.126 | tozasertib 0.023 | doramapimod -0.059 | bafetinib 0.041 | [2] -0.042 | nilotinib 0.091 | [3] -0.013 | dasatinib 0.394 | [4] -0.211 | [5] -0.05 | quisinostat 0.082 | tipifarnib 0.032 | [6] 0.051 | [7] 0.348 | [8] 0.004

COG3 (UniProt Q96JB2)
UniProt Q96JB2, sequence (Q96JB2 whole entry, looked up): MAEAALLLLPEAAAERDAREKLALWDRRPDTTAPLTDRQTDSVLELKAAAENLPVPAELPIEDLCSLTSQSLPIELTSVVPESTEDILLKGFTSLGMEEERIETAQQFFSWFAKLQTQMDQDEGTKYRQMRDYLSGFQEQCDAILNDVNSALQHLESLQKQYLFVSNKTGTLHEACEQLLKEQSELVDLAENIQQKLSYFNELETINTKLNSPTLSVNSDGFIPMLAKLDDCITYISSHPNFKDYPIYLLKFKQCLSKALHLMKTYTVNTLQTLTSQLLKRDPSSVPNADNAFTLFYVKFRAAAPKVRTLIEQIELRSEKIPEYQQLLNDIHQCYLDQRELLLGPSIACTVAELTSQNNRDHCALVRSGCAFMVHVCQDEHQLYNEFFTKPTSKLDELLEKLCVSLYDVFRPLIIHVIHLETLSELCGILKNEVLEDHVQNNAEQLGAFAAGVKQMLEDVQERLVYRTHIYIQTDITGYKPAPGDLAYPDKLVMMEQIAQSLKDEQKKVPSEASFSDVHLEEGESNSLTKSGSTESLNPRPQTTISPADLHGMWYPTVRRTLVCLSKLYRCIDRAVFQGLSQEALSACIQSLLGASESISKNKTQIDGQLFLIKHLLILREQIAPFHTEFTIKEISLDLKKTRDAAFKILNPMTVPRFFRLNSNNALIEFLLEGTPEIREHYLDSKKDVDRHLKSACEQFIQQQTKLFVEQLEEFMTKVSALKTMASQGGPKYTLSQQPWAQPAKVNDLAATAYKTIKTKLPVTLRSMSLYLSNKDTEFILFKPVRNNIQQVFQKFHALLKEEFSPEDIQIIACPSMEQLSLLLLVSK
inactive: lapatinib -0.036 | pictilisib -0.054 | crizotinib -0.062 | [1] -0.036 | duvelisib 0.006 | gandotinib -0.064 | tozasertib 0.015 | doramapimod 0.03 | bafetinib 0.003 | [2] 0.093 | nilotinib -0.02 | [3] -0.023 | dasatinib -0.13 | [4] -0.002 | [5] 0.023 | quisinostat -0.097 | tipifarnib 0.022 | [6] 0.044 | [7] 0.024 | [8] -0.083

CSK (UniProt P41240)
active: dasatinib 0.578 | [6] 0.646
inactive: lapatinib -0.022 | pictilisib -0.017 | crizotinib 0.259 | [1] -0.075 | duvelisib -0.026 | gandotinib 0.377 | tozasertib 0.098 | doramapimod -0.005 | bafetinib 0.41 | [2] 0 | nilotinib 0.144 | [3] 0.125 | [4] 0.002 | [5] 0.102 | quisinostat -0.08 | tipifarnib -0.041 | [7] 0.071 | [8] -0.043

CSTB (UniProt P04080)
UniProt P04080, sequence (P04080 whole entry, looked up): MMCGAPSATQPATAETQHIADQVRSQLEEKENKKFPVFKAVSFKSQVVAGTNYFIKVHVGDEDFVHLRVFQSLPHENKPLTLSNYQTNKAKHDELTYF
inactive: lapatinib 0.05 | pictilisib 0.003 | crizotinib -0.059 | [1] -0.235 | duvelisib 0.025 | gandotinib 0.147 | tozasertib -0.01 | doramapimod 0.107 | bafetinib 0.012 | [2] 0.104 | nilotinib 0.057 | [3] 0.009 | dasatinib -0.017 | [4] 0.079 | [5] -0.022 | quisinostat -0.206 | tipifarnib -0.008 | [6] -0.004 | [7] -0.055 | [8] -0.005
